Screens as filed in PubChem BioAssay.
Hits are enriched below; roughly 4.5% of the tested compounds scored in any of these assays.
BJeLR viability: BJeLR cell viability loss | BJeLR (HRASV12) viability, CellTiter-Glo ATP luminescence, 48 h | inhibition, % (concentration not given with the values) | 300,000 tested, 0.17% active | AID 1554; in the data active means inhibition above about 50%
PrPC surface inh: reduces human prion protein on the cell surface; P04156; cell surface PrPC, TR-FRET read-out; inhibition, % at 13.8 µM; 370,000 tested, 0.43% active; in the data active means inhibition above about 24%; further: 0% = median of the test wells and 100% = reference compound wells
PrP UTR inh: inhibition of PrP 5' UTR reporter expression; AID 488862; cell-based PrP 5' UTR mRNA reporter, plate reader; inhibition, % (concentration not given with the values); 340,000 tested, 0.35% active; in the data active means inhibition above about 52%; further: 0 = median of the neutral control wells
GDH-TPI counter-1: inhibits GDH-TPI coupling enzymes, artifact for Mtb FBA screen; inhibition, % at 4.8 µM; 360,000 tested, 1.2% active; GDH-TPI coupled enzyme counterscreen, NADH absorbance; AID 588335; in the data active means inhibition above about 30%;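 further: 0% = DMSO wells and 100% = wells lacking the enzyme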
FBA Mtb inh: inhibitors of M. tuberculosis fructose-bisphosphate aldolase | 360,000 tested, 2.3% active | purified M. tuberculosis FBA, fluorescence read-out | inhibition, % at 1 µM | AID 588726;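 further: 0% = vehicle and 100% = reference inhibitor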
Target sequence (P9WQA3 whole entry, looked up): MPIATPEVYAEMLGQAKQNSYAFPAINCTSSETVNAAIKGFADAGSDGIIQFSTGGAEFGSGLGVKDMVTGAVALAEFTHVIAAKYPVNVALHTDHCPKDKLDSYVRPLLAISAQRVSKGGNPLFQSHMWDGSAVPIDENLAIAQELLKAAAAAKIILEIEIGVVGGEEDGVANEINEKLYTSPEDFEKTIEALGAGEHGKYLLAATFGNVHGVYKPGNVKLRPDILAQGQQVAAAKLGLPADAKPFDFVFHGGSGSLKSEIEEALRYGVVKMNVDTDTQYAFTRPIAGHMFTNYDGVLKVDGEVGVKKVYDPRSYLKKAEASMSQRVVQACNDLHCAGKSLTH
PfHsp40 rescue: rescue of PfHsp40-mediated yeast toxicity | AID 504582 | S. cerevisiae expressing PfHsp40, growth rescue, ATP luminescence | growth rescue, % at 12.5 µM | 340,000 tested, 0.68% active; in the data active means growth rescue above about 28%, passing the limit was not always enough;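 further: yeast W303a lacking pdr1 and pdr3 grown in galactose medium; growth measured after three days at 30 °C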
Mtb FBA confirm: Mtb FBA inhibition, confirmed; shares compounds with FBA Mtb inh; purified M. tuberculosis FBA, fluorescence read-out; 5,600 tested, 78% active; inhibition, % at 1 µM; AID 651616;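 further: 0% = vehicle wells and 100% = reference inhibitor wells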
GDH-TPI counter-2: inhibits GDH-TPI coupling enzymes, flagging Mtb FBA hits; shares compounds with FBA Mtb inh; GDH-TPI coupled enzyme counterscreen, fluorescence; inhibition, % at 1 µM; 5,600 tested, 81% active; AID 652141; in the data active means inhibition above about 10%
GDH-TPI DR: inhibits GDH-TPI coupling enzymes in dose response; 170 tested, 79% active; IC50, µM; shares compounds with FBA Mtb inh; AID 652145; GDH-TPI coupled enzyme assay, fluorescence, artifact counterscreen; call rule not given here
* = called active by the depositor; . = no result shown; + = active, no number. Unless noted, no stated cut-off is given here; in the data, active means inhibition above about 27%; inactive means the rest.

SMILES | BJeLR viability | PrPC surface inh | PrP UTR inh | GDH-TPI counter-1 | FBA Mtb inh | PfHsp40 rescue | Mtb FBA confirm | GDH-TPI counter-2 | others
CCC(C)Sc1ccc(-c2nc3ccccn3c2NCc2ccccc2)cc1OC (stereo not given) | . | . | -3 | 4 | 41* | 89* | 116* | 90*
C#CCNC(=O)C1=C[C@@H](c2ccc(C#C)cc2)C[C@@H](OCc2ccc(CO)cc2)O1 | 5 | -2 | -3 | 4 | 8 | 6 | . | .
Cn1c(-c2ccccc2)c(C(=O)CC#N)c2ccccc21 | 11 | 12 | -32 | -2 | 3 | 0 | . | .
COc1cccc(/C=C/c2nc(S(=O)(=O)c3ccccc3)c(N3CCC(C(N)=O)CC3)o2)c1 | . | -2 | . | 31* | 38* | . | 22 | 8 | GDH-TPI DR=1.3*
CC(C)Cn1c(N)c(C(=O)NCCN2CCOCC2)c2nc3ccccc3nc21 | 4 | -4 | -19 | 22 | 110* | 1 | 77* | 73*
CCOC(=O)C1CCN(C(=O)COC(=O)c2oc3ccc(OC)cc3c2C)CC1 | . | -1 | . | -6 | 40* | 1 | 86* | 47*
COc1ccc2c(COC(=O)[C@@H]3CCCN3S(=O)(=O)c3ccc(Cl)cc3)cc(=O)oc2c1 | . | 5 | 1 | 7 | 51* | 0 | 102* | 76*
O=C(CCN1C(=O)c2cccc3cccc(c23)C1=O)NCC1CCCO1 (stereo not given) | 9 | -27 | -20 | 25 | 34* | -1 | 156* | 97*
COC(=O)[C@H](C(C)C)N1Cc2nnn(Cc3ccccc3)c2-c2cc(F)ccc2S1(=O)=O | . | -1 | . | . | . | . | . | .
CCn1c(SCc2c(F)cccc2F)nc2sc3c(c2c1=O)CCCC3 | . | 3 | . | . | . | . | . | .
CC1CN(c2ccccc2)c2nc3c(c(=O)[nH]c(=O)n3C)n2C1 (stereo not given) | 1 | 3 | -12 | 8 | -3 | -1 | . | .
O=c1c2c(nc3cc(-c4ccc(F)cc4)[nH]n13)CCC2 | 15 | 7 | -85 | 4 | 38* | 0 | 119* | 81*
O=C1C2CCCN2C(=S)N1C1CCCCC1 (stereo not given) | -4 | 0 | -5 | -3 | 3 | 0 | . | .
Cc1ccc(-c2nc3ncccn3c2NC(=O)C2CC2)cc1 | 3 | -2 | -13 | 7 | 63* | -1 | 36* | 10*
CSCc1nc2scc(-c3ccccc3)c2c(=O)[nH]1 | 7 | -7 | -3 | 8 | -2 | 0 | . | .
COc1cc(C(=O)NC(=S)Nc2ccc3ccccc3c2)cc(OC)c1OC | . | 2 | . | 5 | -2 | . | . | .
CCOC(=O)CSc1nc(C)c2cc(OC)ccc2n1 | -12 | -2 | -17 | 7 | 49* | 0 | 64* | 36*
COc1ccccc1Oc1nc(-c2ccccc2)cc(C)c1S(C)(=O)=O | 4 | 10 | 5 | 21 | 64* | 1 | 37* | 43*
COC(=O)c1[nH]c2ccccc2c1Sc1ccccc1 | 1 | 24 | -19 | 13 | 77* | -1 | 95* | 73*
COc1ccc2c(COC(=O)CNC(=O)C34CC5CC(CC(C5)C3)C4)cc(=O)oc2c1 | -7 | -5 | -20 | 12 | 85* | 5 | + | 167*
Cn1c(=O)ccc2ccccc21 | . | -1 | . | -2 | -1 | . | . | .
Cc1ccc2[nH]ccc(=O)c2c1 | -1 | -1 | -8 | 12 | 30* | -1 | 52* | 39*
Cc1ccc(-c2cc(-c3nnc(SCC(=O)Nc4cccc5ccccc45)n3N)[nH]n2)cc1 | . | -3 | . | . | . | . | . | .
Cc1ccc2nc(-c3ccc(S(=O)(=O)N4CCCCC4)cc3)cn2c1 | 7 | -6 | 0 | 0 | 53* | 0 | 45* | 39*
NSc1nc(N)c2nc(-c3ccccc3)c(-c3ccccc3)nc2n1 | -1 | -11 | -13 | 6 | 23 | 0 | . | .
SMILES | BJeLR viability | PrPC surface inh | PrP UTR inh | GDH-TPI counter-1 | FBA Mtb inh | PfHsp40 rescue | Mtb FBA confirm | GDH-TPI counter-2 | others
C[C@@H]1C[C@@H]2O[C@H]2CCCCC(=O)Cc2cc(O)cc(O)c2C(=O)O1 | . | -1 | . | . | . | . | . | .
CCCNC(=O)C1(CC2CC(c3ccccc3)=NO2)CCN(C(=O)c2cc(OCC)c(OCC)c(OCC)c2)CC1 (stereo not given) | 3 | 6 | 3 | 0 | 29* | 0 | 169* | 128*
Cc1ccc2nc(-c3ccc(N4C(=N)SC5CS(=O)(=O)CC54)cc3)sc2c1 (stereo not given) | -2 | -9 | -45 | 20 | 48* | -1 | 80* | 66*
CN1CCN(c2cc(-c3cccc(C(=O)O)c3)nc3ccnn23)CC1 | . | 7 | . | 18 | 30* | . | 55* | 46*
Cc1ccc(NC(=O)COc2ccc(Br)cc2C)cc1 | 1 | 6 | -19 | 6 | 3 | 5 | . | .
O=S1(=O)[C@H]2C[C@@H]3C=C[C@@]2(CN1Cc1cccc(C(F)(F)F)c1)O3 | 8 | 2 | -20 | 2 | 2 | 0 | . | .
O=C(CC(CC(=O)c1ccc(Br)cc1)c1cccnc1)c1ccc(Br)cc1 | 2 | -3 | . | 10 | 2 | . | . | .
Nc1nc2nccc(-c3cccnc3)n2n1 | 0 | 9 | -17 | 19 | 64* | -1 | -8 | -5
S=C(Nc1cccc2ccccc12)N1CCN(c2ncccn2)CC1 | -4 | 13 | -17 | 1 | 20 | 0 | . | .
O=C1C[C@@H](C(=O)Nc2ccc(Cl)cc2)[C@@H](c2ccccc2)O1 | . | 1 | . | . | . | . | . | .
COc1ccc(S(=O)(=O)NCc2cn3c(C)csc3n2)cc1F | 1 | 0 | -13 | -3 | -5 | 1 | . | .
FC(F)(F)c1cccc(CNC(=S)Nc2ccccc2)c1 | 3 | 11 | -9 | 7 | 4 | 0 | . | .
C[C@H]1CN([C@@H](C)CO)C(=O)CCCn2cc(nn2)CO[C@@H]1CN(C)S(=O)(=O)c1ccc(Oc2ccccc2)nc1 | . | 8 | . | -5 | 6 | . | . | .
O=C1CCC(=O)c2ccc3c4c(ccc1c24)CC3 | . | -10 | -12 | 32* | 42* | 1 | 12 | 9 | GDH-TPI DR=3.6*
